Assay results reported in PubChem BioAssay (NCI).
About 79,000 compounds went through this panel and 15% of them were active in at least one assay; those are over-represented in the sample as a whole. No stated cut-off is given here; in the data, active means growth inhibition above about 70%; inactive means the rest.

Key:
[1] = NCI Yeast Anticancer Drug Screen. Data for the rad50 strain (AID 155);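 further: 0% = growth of vehicle-only cultures of the same strain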; conditions: S. cerevisiae rad50 strain growth inhibition; at 50.0 µM; active compounds read high
Outline: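 Vehicle-treated cultures provide the reference for the growth inhibition reported for compound-exposed, repair-deficient yeast.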

[2] = NCI Yeast Anticancer Drug Screen. Data for the mec2-1 strain (AID 157); conditions: S. cerevisiae mec2-1 strain, at 50.0 µM, active compounds read high
Outline: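 Each compound was tested on mec2-1 yeast, a strain altered in DNA damage repair or cell cycle control. Growth inhibition is reported relative to vehicle.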

[3] = NCI Yeast Anticancer Drug Screen. Data for the sgs1 mgt1 strain (AID 161);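 further: 0% = growth of cultures given vehicle only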; conditions: S. cerevisiae sgs1 mgt1 strain, at 50.0 µM, active compounds read high
Outline: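 Mutant yeast exposed to compound; growth scored against vehicle-only wells.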

[4] = NCI Yeast Anticancer Drug Screen. Data for the cln2 rad14 strain (AID 165);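 further: 0% = growth equal to vehicle treated cultures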; conditions: S. cerevisiae cln2 rad14 strain, at 50.0 µM, active compounds read high
Outline: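 Test compounds were added to cln2 rad14 yeast cultures; inhibition of growth was then determined by comparison with vehicle treatment.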

[5] = NCI Yeast Anticancer Drug Screen. Data for the bub3 strain (AID 167); conditions: S. cerevisiae bub3 mutant strain, at 50.0 µM, active compounds read high
Outline: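 Mutant yeast screening strain plus compound; vehicle-treated cultures serve as the 0% inhibition reference.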

[6] = NCI Yeast Anticancer Drug Screen. Data for the mlh1 rad18 strain (AID 175); conditions: S. cerevisiae mlh1 rad18 strain growth inhibition; at 50.0 µM; active compounds read high
Outline: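 Inhibition values reflect reduced growth of mutant yeast versus vehicle-treated controls following compound exposure; the mutations affect DNA damage repair.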

Measured: growth inhibition

COCCCC(O)CNC(C)C (stereo not given)
inactive: [1] -11.2% | [2] 7.1% | [3] -16.4% | [4] -18.2% | [5] 0.95% | [6] -5.95%

COc1c2ccoc2c(OC)c2oc(=O)ccc12
inactive: [1] 13.3% | [2] -23.6% | [3] 11.7% | [4] 17.2% | [5] -4% | [6] -2.45%

Cc1c(C(=O)O)[nH]c(=O)[nH]c1=O
inactive: [1] 9.1% | [2] -20.4% | [3] 2.2% | [4] 11.5% | [5] -0.35% | [6] -12.1%

O=C(CC(O)(C(F)(F)F)C(F)(F)F)C(CCCl)C(O)(C(F)(F)F)C(F)(F)F (stereo not given)
inactive: [1] 17.6% | [2] 18.9% | [3] 41.6% | [4] 21.4% | [5] 8.05% | [6] 38.8%

CCOc1c(CNC(=O)CCl)cc(N)cc1CNC(=O)CCl
inactive: [1] 6.45% | [2] 3.4% | [3] -14% | [4] 10.8% | [5] 2.1% | [6] -10.3%

CCOC(=O)C(/C=N\C(=S)Nc1ccc(OCC)cc1)=C(/O)c1ccccc1
inactive: [1] -49.1% | [2] -52.6% | [3] -26.6% | [4] -14.8% | [5] -30.2% | [6] 6.5%

CC(=[N-])CC(C)=O.O=C(CC(=Nc1ccccc1)c1ccccc1)c1ccccc1.[Cu+]
inactive: [1] -21.2% | [2] -7.5% | [3] 1.6% | [4] 29.3% | [5] -3.45% | [6] 16.2%

C=CCc1cc(N)ccc1O
inactive: [1] 15.9% | [2] 8.9% | [3] 11.8% | [4] 11.8% | [5] 11.7% | [6] 7.9%

CSc1nccc(=O)n1C
inactive: [1] 9.6% | [2] -14.8% | [3] -9.8% | [4] -52.6% | [5] -21.6% | [6] -2.15%

C(=N/N=C(/C(=N/N=C/c1ccccc1)c1ccccc1)c1ccccc1)\c1ccccc1
inactive: [1] 26.6% | [2] 5% | [3] 33.3% | [4] 8.4% | [5] 11.9% | [6] 5.45%

O=C(O)C(=Cc1ccnc2ccccc12)C(=O)O
inactive: [1] 7.75% | [2] -13.7% | [3] -35.8% | [4] 15.7% | [5] -52.2% | [6] 3.5%

Oc1ccc(Cl)cc1N1CCOCC1
inactive: [1] 9.55% | [2] 24.1% | [3] 13.4% | [4] -15.2% | [5] -19.6% | [6] -15%

CCOc1ccccc1C1=CCCCCC1
inactive: [1] -0.65% | [2] -5% | [3] -9% | [4] -24.6% | [5] -10% | [6] 1.3%

C/C(=N\NC(=S)NC(C)C)c1nc2ncccc2[nH]1
inactive: [1] -14.5% | [2] -17.6% | [3] -56.6% | [4] -28.8% | [5] 17.5% | [6] -25.8%

Cc1cccc(C(=O)NNC(=O)c2ccc3ccccc3c2)c1
inactive: [1] -60.3% | [2] -49.7% | [3] -23.9% | [4] -3.6% | [5] -28.9% | [6] -33.2%

O=C(Nc1ccc(Cl)cc1)/C(Cc1cccc[n+]1[O-])=N\Nc1ccc([N+](=O)[O-])cc1[N+](=O)[O-]
inactive: [1] -19.4% | [2] -17% | [3] -6.2% | [4] -7.15% | [5] -26.6% | [6] -20.2%

CC1=NNC(=O)CC1C(O)c1ccc(F)cc1 (stereo not given)
inactive: [1] -33.5% | [2] 1.4% | [3] -10.1% | [4] -2.35% | [5] 0% | [6] -1.85%

C[N+]1(CCC[N+]2(C)CCC3(CCCCC3)CC2)CCOCC1
inactive: [1] 18.6% | [2] -0.05% | [3] 11.2% | [4] -4.8% | [5] -1.55% | [6] 16.8%

CCCCCNc1ccnc(=O)[nH]1
inactive: [1] 11.8% | [2] 6.8% | [3] 2% | [4] -39.5% | [5] -12.9% | [6] -12.7%

Cc1[nH]ccc2c3ccc(=O)cc3n(S(=O)(=O)O)c12
inactive: [1] 10.7% | [2] -8.3% | [3] -1.45% | [4] 18.4% | [5] 16.8% | [6] -7.25%

CC(=O)Nc1cc(N)ccc1C
inactive: [1] 7.15% | [2] 4.45% | [3] 1.65% | [4] -18.2% | [5] 10.6% | [6] -14.3%

O=C(Nc1cccc2ccccc12)c1ccccc1
inactive: [1] 18.4% | [2] -38.2% | [3] -0.25% | [4] -37.2% | [5] -9.45% | [6] 19.4%

Cc1cc2c(cc1Cl)S(=O)(=O)OC(c1ccc([N+](=O)[O-])cc1)=N2
inactive: [1] -3.25% | [2] -4.3% | [3] -0.1% | [4] 0.45% | [5] 19.1% | [6] -10.3%

C#Cc1nc(N)c2ncn(C3OC(COS(N)(=O)=O)C(O)C3O)c2n1 (stereo not given)
inactive: [1] 17.1% | [2] 32.5% | [3] 7.9% | [4] 28.4% | [5] 10.3% | [6] 10.6%

C/C(CC/C(C)=N/O)=N\O
inactive: [1] 6.4% | [2] 4.25% | [3] -0.55% | [4] -9.45% | [5] 11.6% | [6] 9.7%

Cc1ccccc1N=Nc1c(-c2ccccc2)nn(C(N)=S)c1-c1ccccc1
inactive: [1] 36.2% | [2] 7.2% | [3] 24.1% | [4] 4.05% | [5] 0.95% | [6] 19%

O=C(O)c1cccc(CO)c1O
inactive: [1] 3.25% | [2] -10.5% | [3] -12.7% | [4] -17.4% | [5] 6.75% | [6] 4.4%

O=C1Cc2c([nH]c3ccccc23)-c2cc(Br)ccc2N1
inactive: [1] 13.4% | [2] 6.85% | [3] -2% | [4] 2.9% | [5] 31.6% | [6] 2.9%

CCCC1(C)COC(C)(CCC)OC1 (stereo not given)
inactive: [1] -31.6% | [2] -8.3% | [3] -17.9% | [4] -34.4% | [5] -16.9% | [6] -0.45%

Cc1ccc(S(=O)(=O)NC(=O)C#CCOC2CCCCO2)cc1 (stereo not given)
inactive: [1] 8.7% | [2] -0.85% | [3] -3.3% | [4] 14.3% | [5] 22.6% | [6] 18.2%

N#CC(/C(=N/NC(=O)C(=O)NN)C(=O)NC12CC3CC(CC(C3)C1)C2)c1ccccc1 (stereo not given)
inactive: [1] 16.1% | [2] 10.8% | [3] 1% | [4] 1.4% | [5] 30.6% | [6] -2.05%

c1ccc(SCc2ccc3c(c2)OCO3)cc1
inactive: [1] 27.4% | [2] 1.4% | [3] 18.2% | [4] 9.25% | [5] 18.8% | [6] 16.8%

Cc1ccc(C(=O)NC(N)=O)cc1
inactive: [1] 12.4% | [2] -6.25% | [3] -17.8% | [4] -51.4% | [5] -13.1% | [6] -18.6%

CC(=O)NC1CC(=O)N(c2ccccc2)C1=O (stereo not given)
inactive: [1] 16.4% | [2] 7.8% | [3] 12.2% | [4] 5.9% | [5] -1.8% | [6] -19.1%

N/C(=N\C(=O)OCCOC(=O)/N=C(/N)c1ccccc1)c1ccccc1
inactive: [1] -3.5% | [2] -8.5% | [3] -6.05% | [4] -20.5% | [5] -3.1% | [6] -27.1%

O=C(O)c1nn(-c2ccc(Cl)cc2)c2c1C(=O)c1ccccc1C2=O
inactive: [1] 20.9% | [2] 14.7% | [3] -1.75% | [4] 14.1% | [5] 12% | [6] 4.65%

COC1O[C@H]2CCN(C(=O)OCc3ccccc3)[C@H]2[C@H]1OCc1ccccc1 (stereo not given in full)
inactive: [1] 19.8% | [2] -11.6% | [3] 20.2% | [4] 4.05% | [5] 28.6% | [6] 44.5%

CC(=O)Nc1cc(NC(C)=O)c(N=O)c(NC(C)=O)n1
inactive: [1] -19.5% | [2] -13.2% | [3] -0.7% | [4] -3.45% | [5] -15.8% | [6] 7.35%

CC1(C)N=C(N)N=C(N)N1CCCCc1ccccc1
inactive: [1] -23.7% | [2] -41.9% | [3] -27.4% | [4] -25.4% | [5] -71.8% | [6] -16.6%

N#Cc1ccc(OCCCCCOc2ccc([N+](=O)[O-])cc2)cc1
inactive: [1] 19.4% | [2] 11.6% | [3] 8.65% | [4] 12.8% | [5] 13.9% | [6] 4.4%
